Reference: the supplement of paper PMC6555819

Tests used:
Assay in all cases: PBM binding z-score (relative to random genomic background probes); higher = stronger binding; sequences stand for … in GC…GCGATTGACAGCGTAGAATGAAGG
[1] = test system: FXR:RXRa (NR concentration 270 nM, RXRa partner concentration 90 nM)
Outline: (§1)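 Ligand-free nuclear receptor dimers were bound for 1 h to custom Agilent 4×180K protein-binding microarrays. Detection used antibodies against each partner (one per run). Binding z-scores rest on regression-normalized fluorescence, with random background probes as the reference.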

[2] = test system: LXRa:RXRa (NR concentration 270 nM, RXRa partner concentration 90 nM)
Outline: as §1

[3] = test system: LXRa homodimer (NR concentration 270 nM)
Outline: as §1

[4] = test system: LXRb:RXRa (NR concentration 270 nM, RXRa partner concentration 90 nM)
Outline: as §1

[5] = test system: LXRb homodimer (NR concentration 270 nM)
Outline: as §1

[6] = test system: PPARg:RXRa (NR concentration 180 nM, RXRa partner concentration 90 nM)
Outline: as §1

[7] = test system: PPARg:RXRa 270nM:90nM, anti-RXR (NR concentration 270 nM, RXRa partner concentration 90 nM)
Outline: as §1

[8] = test system: PPARg:RXRa 30nM:10nM, anti-RXR (NR concentration 30 nM, RXRa partner concentration 10 nM)
Outline: as §1

[9] = test system: PPARg:RXRa 90nM:30nM, anti-RXR (NR concentration 90 nM, RXRa partner concentration 30 nM)
Outline: as §1

[10] = test system: PPARg:RXRa DBDmut IVT, anti-RXR (DBD mutation: RXRa K156A/R161A, NR concentration 270 nM, RXRa partner concentration 90 nM)
Outline: as §1

[11] = test system: PPARg:RXRa IVT, anti-PPARg (NR concentration 270 nM, RXRa partner concentration 90 nM)
Outline: as §1

[12] = test system: PPARg DBDmut:RXRa IVT, anti-PPARg (DBD mutation: PPARg1 K132A/R137A, NR concentration 270 nM, RXRa partner concentration 90 nM)
Outline: as §1

[13] = test system: PPARg DBDmut IVT, anti-PPARg (DBD mutation: PPARg1 K132A/R137A, NR concentration 270 nM)
Outline: as §1

[14] = test system: PPARg homodimer (NR concentration 180 nM)
Outline: as §1

[15] = test system: PXR:RXRa (NR concentration 270 nM, RXRa partner concentration 90 nM)
Outline: as §1

[16] = test system: PXR homodimer (NR concentration 270 nM)
Outline: as §1

[17] = test system: RARa:RXR (NR concentration 270 nM, RXRa partner concentration 90 nM)
Outline: as §1

[18] = test system: RARa homodimer (NR concentration 270 nM)
Outline: as §1

[19] = test system: RARb:RXRa (NR concentration 270 nM, RXRa partner concentration 90 nM)
Outline: as §1

Sequence | PBM binding z-score [1] | PBM binding z-score [2] | PBM binding z-score [3] | PBM binding z-score [4] | PBM binding z-score [5] | PBM binding z-score [6] | PBM binding z-score [7] | PBM binding z-score [8] | PBM binding z-score [9] | PBM binding z-score [10] | PBM binding z-score [11] | PBM binding z-score [12] | PBM binding z-score [13] | PBM binding z-score [14] | PBM binding z-score [15] | PBM binding z-score [16] | PBM binding z-score [17] | PBM binding z-score [18] | PBM binding z-score [19]
TGACTGAGGTTAAAGATCAGGGAACGTGGCGTCG | 2.91 | 2.35 | -0.224 | 1.69 | -0.22 | 3.09 | 3.98 | 2.03 | 3.59 | -0.162 | 1.61 | 0.314 | 0.079 | 0.216 | 2.03 | -0.418 | 2.68 | -0.102 | 2.05
CCTGCTCGGTCAATGGTCAGCTAAAGCAGCTCGC | 0.351 | 0.448 | -0.0838 | -0.541 | -0.234 | -0.00581 | 1.43 | -0.317 | 0.846 | 0.753 | 0.0131 | -1.19 | -1.21 | -0.242 | -0.189 | -0.933 | 0.252 | -0.686 | 2.28
CCTGCTAGGTCATGGTCAGGTAATCTACAGTATG | 3.64 | 2.62 | 0.355 | 1.7 | -0.354 | 2.37 | 2.82 | 0.671 | 1.75 | 4.45 | 3.79 | 0.801 | 0.0323 | 1.72 | 1.78 | -0.0214 | 2.55 | 0.209 | 4.04
ATATGTAGGTTACATCCGGGTCTTTCAGGCTATG | 0.415 | 2.91 | 0.384 | 1.23 | 0.526 | 4.92 | 4.07 | 1.55 | 3.34 | 7.37 | 7.42 | 1.99 | 3.12 | 1.13 | 0.703 | 0.192 | 0.794 | 0.548 | 1.21
TCTAGTTGGTCAAAGGTCTCACACTCGAAATGCG | 1.27 | 1.49 | 0.269 | 1.57 | 0.449 | 7.81 | 7.33 | 6.65 | 8.53 | 3.11 | 3.77 | 1.08 | 1.78 | 2.48 | 1.34 | 0.942 | 1.89 | 1.17 | 1.88
TAGCCTAGGTCATTGGACCAGTATAGTACGCATC | 4.61 | 3.73 | 1.02 | 2.36 | 0.187 | 2.88 | 3.16 | 1.04 | 2.07 | 1.74 | 3.17 | 0.686 | -0.0362 | 1.31 | 1.66 | -0.324 | 2.35 | -0.143 | 3.65
GCTGCTCGGTCAACTGATGGTCAGCTAAAGCTCG | 0.704 | 0.751 | 0.0425 | -0.248 | -0.201 | -0.584 | -0.239 | -0.686 | -0.163 | 0.634 | -0.00578 | -0.981 | -0.237 | -0.156 | -0.105 | -0.492 | 0.225 | -0.934 | 2.87
CGAACTATGTCAAGGACAGTGAATCTCCGCACGC | 0.0723 | -0.232 | -0.234 | -0.456 | -0.269 | 0.856 | 0.74 | -0.213 | 0.259 | 3.57 | 2.11 | -0.346 | 0.361 | 0.224 | -0.112 | 0.37 | 0.29 | 0.0991 | 0.88
ATATGTAGGTTCCATCCGGGTCATTCAGGCTATG | 1.31 | 1.3 | 0.192 | 1.88 | 0.514 | 2.33 | 2.26 | 0.557 | 1.74 | 4.13 | 4.29 | 1.99 | 1.93 | 2.32 | 3.14 | 2.22 | 2.86 | 0.215 | 1.43
CCTACTGGGCCAACAAGGTCATTGATGCCGATAA | 2.09 | 2.49 | 1.44 | 2.45 | -0.582 | 3.23 | 3.3 | 0.856 | 2.31 | 3.7 | 4.68 | -0.0965 | -0.198 | 2.24 | 3.92 | 3.62 | 3.64 | 0.0671 | 2.8
TCATATAGGTAATAGGTGAAAGTCGGTGTGGTAA | 1.15 | 1.11 | 0.316 | 1.18 | 0.0131 | 6.6 | 6.84 | 6.19 | 7.27 | 4.73 | 4.33 | 0.889 | 1.42 | 1.61 | 0.866 | 0.435 | 1.56 | 1.65 | 0.581
TAGCCTAGGTTATGCGGGCCAGTATAGTGTCGGC | -0.487 | -0.497 | -0.618 | -0.71 | -1.29 | 0.00764 | -0.446 | -0.658 | -0.569 | 0.00744 | 0.945 | -0.658 | -0.513 | -0.501 | -0.511 | -0.854 | -0.208 | -1.25 | 0.558
TGAATGAGGTTTAAGATCAGGGAACGTGGCGTCG | -0.267 | -0.0856 | -0.566 | -0.625 | -0.285 | 0.663 | 1.49 | 0.74 | 1.15 | -0.249 | 0.242 | 0.0033 | -0.732 | -0.165 | -0.2 | -0.311 | -0.216 | -0.194 | 0.0151
ACCAGCAGGCCAAGGGTCACTCAAGATTAGTCCG | 2.48 | 2.71 | -0.066 | 2.55 | -0.909 | 6.25 | 6.19 | 4.57 | 5.83 | -0.293 | 2.57 | -0.621 | -0.244 | 2.32 | 2.95 | -0.192 | 3.93 | 0.0192 | 3.37
CCTTACAGGTCACGAGGTTATAGCACGACGAGCG | 7.41 | 5.59 | 2.37 | 4.42 | 0.788 | 7.55 | 6.56 | 3.71 | 5.37 | 5.46 | 6.09 | 1.32 | 1.39 | 3.54 | 4.58 | 0.719 | 5.38 | 1.27 | 5.31
